Source: PubChem (National Center for Advancing Translational Sciences (NCATS))
Most compounds without a hit are left out; they make up all but 19% or so of the library.
Shiga inhibitor – A qHTS for Small Molecule Inhibitors of Shiga Toxin. AID 2315, 2010. Vero cells, Shiga toxin protein synthesis inhibition reporter. hit rate 9.2% among 290,000. inhibition, % at 38.7 µM; in the data active = inhibition mostly above about 28%, no sharp cut-off; inactive = mostly below about 43%; also: 0% is about no effect
MARV entry inh – qHTS for inhibitors of binding or entry into cells for Marburg Virus | hit rate 1.8% among 300,000 | Potency, µM (series often up to 37.8 µM), for inactives: at the top dose activity change, negative = inhibition, most hits filed as inhibitors | Marburg virus pseudotyped entry inhibition, cell reporter | AID 540276, 2011; calls by dose curve; tested in HEK293 cells; also: potency is read from the fitted curve at half-maximal effect; % is scaled to controls: 0 for no effect and ±100 for the full control effect
Pf growth 96h – Primary qHTS for delayed death inhibitors of the malarial parasite plastid, 96 hour incubation. Potency, µM (top dose mostly 28.7 µM), without a hit: at the highest dose activity change, negative = inhibition, actives largely listed as inhibitors. P. falciparum luciferase reporter growth, 96 h. hit rate 6.9% among 320,000. AID 504834, 2011; also: potency is read from the fitted curve at half-maximal effect; % is scaled to controls: 0 for no effect and ±100 for the full control effect
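Compounds incubated with erythrocytes infected by luciferase-expressing P. falciparum (2% hematocrit, 0.05% parasitemia final) for 96 hours, 37 C in 5% CO2. Growth inhibition scored as decreased luciferase luminescence.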
Cycloheximide cs – Cycloheximide Counterscreen for Small Molecule Inhibitors of Shiga Toxin. AID 2314, 2010. hit rate 12% among 300,000. cell reporter, cycloheximide protein synthesis inhibition counterscreen. max response, %; in the data active = max response mostly above about 13%, no sharp cut-off; inactive = mostly below about 14%; also: read at 38.3 µM for the half of the compounds with a filed dose; 0% is about no effect
Lassa entry inh – qHTS for Inhibitors of binding or entry into cells for Lassa Virus; Lassa virus pseudotype entry inhibition, cell reporter; Potency, µM (titrated, usually from 37.9 µM), for inactives: at the highest dose activity change, negative = inhibition, actives largely listed as inhibitors; hit rate 1.2% among 300,000; calls by dose curve; tested in HEK293 cells; also: potency is read from the fitted curve at half-maximal effect; % is scaled to controls: 0 for no effect and ±100 for the full control effect; nearly all actives have a fitted effect of over 50% in size
Pf growth 48h – Primary qHTS for delayed death inhibitors of the malarial parasite plastid, 48 hour incubation; Potency, µM (top dose mostly 28.7 µM), without a hit: at the top dose activity change, negative = inhibition, hits mostly inhibitors; hit rate 5.9% among 310,000; P. falciparum luciferase growth in erythrocytes, 48 h; also: potency is read from the fitted curve at half-maximal effect; % is scaled to controls: 0 for no effect and ±100 for the full control effect
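Growth was read as firefly luciferase luminescence after a 48 h, 37 C, 5% CO2 exposure of compounds to reporter-bearing P. falciparum cultures (0.1% parasitemia, 2% hematocrit final) in Albumax-supplemented RPMI 1640.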
The depositor's hits bear a star; ? = inconclusive; . = not tested or not shown; + = active, no number; [ ] = another dose, or the depositor's remark. Unless noted, calls follow the shape of the dose curve; as a rule, active = well fitted inhibition curve with a large enough effect; inconclusive = small, poorly fitted or top-dose-only effect, or another doubt; inactive = no such curve, though single readings can be large or run the other way.

SMILES	Shiga inhibitor	MARV entry inh	Pf growth 96h	Cycloheximide cs	Lassa entry inh	Pf growth 48h
CCOC(=O)c1c(C)c(C(=O)NCC2CCCO2)c(C)n1C (configuration not stated)	-6	16%	?	-1	-10%	6%
COc1ccc(C2=NN(CC(=O)NCCCN(C)c3ccccc3)C(=O)CC2)cc1	.	.	.	.	-16%[46.1 µM]	.
CC(CC(=O)O)CC(=O)Nc1cccc([N+](=O)[O-])c1 (configuration not stated)	-9	-5%[46.1 µM]	18%	-2	3%	13%
Cn1c(SCC(=O)Nc2ccc(Cl)cc2)nnc1C1CC1	25	-2%[46.1 µM]	?	3	?	-1%
O=C(NC(=S)NCc1ccccc1)C1CC1	1	-19%[46.1 µM]	8%	-2	-14%	30%
N#Cc1ccc(OC(=O)Cc2ccsc2)cc1	-2	24%[46.1 µM]	22%	-1	15%[46.1 µM]	27%
C[C@H]1CCC/C=C/C2C[C@H](O)CC2[C@H](O)/C=C/C(=O)O1 (some centres not stated)	2	0.37µM*	2.1µM*	-6	1.2µM*	2.9µM*
CCN(CC)C(=O)CSc1ncnc2c1nnn2-c1ccc(F)cc1	5	6%	11%	-1	19%	2%
COc1ccc(NC(=O)CCNS(=O)(=O)c2ccc3c(c2)c(=O)n(C)c(=O)n3C)cc1	28	5%	130%	6	3%	2%
CCOC(=O)c1c(N)n(CCCOC(=O)c2ccco2)c2nc3ccccc3nc12	-7	?	?	-3	?	-6%
CCOC(=O)c1ccc(NC(=O)CSc2nc(C)cc(=O)[nH]2)cc1	-16	13%	52%	-5	-6%	2%
O=C(Nc1cccnc1)C1CCCN(S(=O)(=O)c2cccc3nsnc23)C1 (configuration not stated)	-5	-28%	53%	-5	-8%	.
N#C/C(=N\Nc1ccc(Cl)cc1)C(=N)N1CCCCC1	+	?	376%	23	?	255%
O=C(NCCc1ccccc1)c1cc2ncc(Br)cn2n1	46	?	.	26*	11%	34%
COc1ccc(/C=C/C(=O)N(Cc2cccs2)C2CCS(=O)(=O)C2)cc1 (configuration not stated)	-11	-31%	?	-3	-9%	-20%
CN(/N=C/c1ccc(O)cc1O)c1nc(-c2ccccc2)cc(-c2ccccc2)n1	-7	?	5.2µM*	-2	3%	9.3µM*
CN1CCN(c2ccc(NC(=O)c3cccs3)cc2)CC1	41	?	?	32*	?	79%
Cc1cccc2c1ncc1c(=O)n(-c3ccccc3)[nH]c12	90*	.	?	30*	.	-11%
COc1cccc(NC(=O)Nc2nc(SC)ns2)c1	100*	?	91%	54*	15%[46.1 µM]	78%
Nc1nc(SCC(=O)N2CCN(c3ccc(F)cc3)CC2)n[nH]1	.	?	-19%	.	9%	-10%
CN(C)CCNC(=O)c1ccc(Cl)s1	32	2%	-18%	-4	10%	35%
O=C(NCc1cccnc1)C1CCCCN1S(=O)(=O)c1ccc(F)cc1 (configuration not stated)	-14	?	33%	-3	-17%	-2%
CSc1ncc(C(=O)N2CCN(c3cc(C)ccc3C)CC2)c(C)n1	.	.	.	.	-25%[46.1 µM]	.
CCN(CC)c1ccc(/C=C(\C#N)C(N)=S)cc1	39	.	?	25*	.	0%
CCc1nnc(NC(=O)C2CCC(CNc3c(N4CCCCC4)c(=O)c3=O)CC2)s1 (configuration not stated)	23	.	0%	5	.	?
Cc1ccc(SC[C@H](c2ccccc2)N2CCN(CCc3ccccc3)CCC2=O)cc1	59*	.	?	33*	.	?
